The supplement of paper PMC6555819

Each sequence was assayed on VDR:RXRa (NR concentration 270 nM, RXRa partner concentration 90 nM) (assay: PBM binding z-score (relative to random genomic background probes); higher = stronger binding; sequences stand for … in GC…GCGATTGACAGCGTAGAATGAAGG).
Description: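 Protein-binding microarray (Agilent 4x180K custom design, double-stranded 60-nt probes: 5' GC cap, 34-nt variable region, 24-nt constant primer region; full probe sequence given). Purified or IVT nuclear receptor:RXRα heterodimers (3:1 NR:RXRα, mostly 270:90 nM) or homodimers were incubated for 1 h in PBS with 2% milk and no ligand, then detected with Alexa488 antibodies. Fluorescence from o1-orientation probes (~5 replicates averaged) was converted to z-scores against 500 random hg19 background probes. Variable regions are seed direct-repeat (DR0–DR5) sites, all their single-nucleotide variants and half-site ablations.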

| Sequence | PBM binding z-score |
| --- | --- |
| CTAAGTAGGTTAAGGGGGTCATTCAGTTTGAAAG | 7.19 |
| CGAACTAGGTCACCAGGACCGTGAAGAGGTTGGA | 2.4 |
| CGAACTAGGTCACCAGAACAGTGAAGAGGTTGGA | 1.86 |
| CGACCTAGGTCAAAGGACAGTGAAAGGCGACGTA | 2.05 |
| CGAACTAGGTGAAAGGACAGTGAAAGGCGACGTA | -0.353 |
| ATCGAAAAGTCGAAGGTGAGTATACCCACCCGAA | -0.47 |
| ATATGTAGGTTAAGGGTCATGCAGGTTGGTTCGC | 5.46 |
| TCGAGTAGGCTACGGGGGCATTCAGGGATGAAGA | 2.2 |
| AGAATGAGGTTACACGTAGATCAGGGAAGAAAGT | 1.67 |
| ATCGAAAGGTGGACGAGGTGAGTATACACCGTTT | 0.85 |
| ATATGTAGGTTAGAGTCATTCAGAAAGTAGGGAA | 0.295 |
| CTTACTGGGCCAAAGGTCATTGATTCCAATGCTC | 4.77 |
| ACTAGTTGGTCAGCTGAGGTAACACACAATTCGG | 0.448 |
| ACTATCAGGCCAAGGGTCACTCAAGATTAGTCCG | 3.13 |
| GATACAGGGTCAACTAGAGGCCAGAGTATGGAAA | 4.98 |
| CCTCGGAGGACACCAGGAGGTCAGAGCTGCCAGA | 1.99 |
| CCTACTGGGCCAATGTCATTGATCAGTCAAAGCA | -0.366 |
| ATATGTAGGGTAGGGTCATTCAGAAAGTAGGGAA | 4.48 |
| ATATGTATGTTAGGGTCATTCAGAAAGTAGGGAA | 4.38 |
| CTAACTAGGTCAAAGGACAGTGAAAGGCGACGTA | 1.3 |

| Sequence | PBM binding z-score |
| --- | --- |
| CGAACTAGGTCAAAGGACAGTGCAAGGCGACGTA | 1.68 |
| GCTGCTAGGTCAGGTTGGTCGGCTAACGGGTACG | 0.166 |
| TCGAGTGGGTTACGGGGGCATTCAGGGATGAAGA | 4.27 |
| CGAACTAGGTCAACGACAGTGAATCTCCGCACGC | 1.27 |
| CCCACTGGGGCAAAGGTTACCATACTCAGTACGA | 1.61 |
| GCTTACGGGTGAAAGGTTATAGCATGAATAGAAT | 2.17 |
| CCGAGTAGATTACGAGGGGGCATTCAGTGCGAAT | 3.48 |
| ATCGAAGGGTCGAAGGTGAGTATACCCACCCGAA | 1.66 |
| CCTACTGGGCCATACAGAGGTCATTGATCATATG | 4.09 |
| CTATGTAGGTTAAGGGGGTCATTTAGTTTGAAAG | 7.32 |
| CGAACTAGGTCACCAGGACAGTAAAGAGGTTGGA | 2.05 |
| CGTCCAAGGTCAGATAGGTCAGTGAATGCCGAGT | 4.9 |
| CGAACTAGGTCAGCAGGACAGTGAAGAGGTTGGA | 0.428 |
| CCAGACAGGTGAAAGGTAACTCCGTCTGGTACGC | 0.557 |
| ATATGGAGGTTAGGGTCATTCAGAAAGTAGGGAA | 4.64 |
| ATCGAAAGGTCGAGTTGAGTATAGAGAAAGGGAA | 3.04 |
| ATCTCTAGGTCAAAGTTCAGTGAATCCCGAGGAT | 4.4 |
| GCTGCTAGGTCAGGTTGGTCAACTAACGGGTACG | 0.9 |
| TAGCCTAGGTTATGCGGGCCAGTATAGTGTCGGC | -0.0997 |
| CGGAGTAGGTTACGAGGGGGCATTCAGTGCGAAT | 5.44 |
